# Source: PubChem BioAssay AID1851 (National Center for Advancing Translational Sciences (NCATS), 2009)
# Hit rate of the full screen: of about 16,000 compounds, about 4,000 (25%) were called active. Another 26% or so got no clear call; they are omitted. The call rests on the fitted dose curve; in most records, active means well fitted curve in the direction sought with a large enough effect; inconclusive means small, poorly fitted or top-dose-only effect, or effect the other way; inactive means no such curve, though single readings can be large or run the other way. The list is a sample of the results.
# Biological target: Cytochrome P450 2C9 (Homo sapiens) (UniProt P11712)
# Experiment: Cytochrome panel assay with activity outcomes
# Settings: recombinant CYP, pro-luciferin dealkylation, luminescence, p450-cyp2c9; series mostly up to 57.1 µM; activity, negative = inhibition: at the top concentration
# On the % scale 0 is the no-effect control and ±100 the full control effect.
# Cytochrome P450 2C9 (Homo sapiens), sequence (P11712 whole entry, looked up): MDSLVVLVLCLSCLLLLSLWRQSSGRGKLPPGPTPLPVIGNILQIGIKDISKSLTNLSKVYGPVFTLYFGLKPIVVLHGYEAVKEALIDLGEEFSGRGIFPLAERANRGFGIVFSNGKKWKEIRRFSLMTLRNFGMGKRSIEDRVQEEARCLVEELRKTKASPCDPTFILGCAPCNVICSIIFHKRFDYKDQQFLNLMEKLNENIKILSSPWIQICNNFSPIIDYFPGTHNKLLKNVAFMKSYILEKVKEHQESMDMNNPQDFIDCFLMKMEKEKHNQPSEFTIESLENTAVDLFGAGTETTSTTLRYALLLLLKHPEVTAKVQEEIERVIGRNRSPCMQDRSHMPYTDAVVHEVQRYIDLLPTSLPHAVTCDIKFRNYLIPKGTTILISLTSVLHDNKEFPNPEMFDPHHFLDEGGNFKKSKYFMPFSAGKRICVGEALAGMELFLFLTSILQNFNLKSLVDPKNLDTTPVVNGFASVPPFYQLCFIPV
SMILES,AC50,"activity, negative = inhibition"
CSc1nnc(-c2sccc2OCc2ccccc2)n1C,17.8 µM (active),–
COc1cccc(Cn2c(=O)c(-c3ccccc3)nc3cnc(N4CCN(C)CC4)nc32)c1,–,-11.1% (inactive)
C[N+](C)(C)CC(=O)O,–,6.18% (inactive)
Cc1nc(SCC(=O)Nc2ccc3c(c2)OCCO3)c2oc3ccccc3c2n1,2 µM (active),–
CN(C)[C@@H]1C(=O)C(C(N)=O)=C(O)[C@]2(O)C(=O)C3=C(O)c4c(O)ccc(Cl)c4[C@H](O)[C@H]3C[C@@H]12,inactive,–
O=S(=O)(O)CCCc1cccc2ccccc12,–,-3.26% [at 11.4 µM] (inactive)
CCC(=O)NC(=S)Nc1ccc(NC(=O)COc2ccc(Cl)cc2Cl)cc1,–,-19% (inactive)
O=c1c(-c2cccs2)nc2cnc(Nc3ccccc3)nc2n1C[C@H]1CCCO1,–,2.81% (inactive)
O=C(/C=C/Nc1ccccc1)c1ccc(Oc2ncccn2)cc1,–,19% (inactive)
Cc1noc(C)c1C(=O)N1CCC[C@@]2(CCN(Cc3ccccc3)C2)C1,–,-14% (inactive)
Cc1ccccc1-c1ccc2ncnc(N3CCN(C)CC3)c2c1,–,20.6% [at 2.29 µM] (inactive)
CCc1cccc(C)c1NC(=O)CSc1nc2ccc(N3C(=O)c4ccccc4C3=O)cc2s1,3.55 µM (active),–
COc1cc(NC(=O)Cc2c(C(=O)O)[nH]c3ccccc23)cc(OC)c1OC,12.6 µM (active),–
CCOC(=O)CSc1n[nH]c(NC(=O)c2ccccc2)n1,–,-20.3% (inactive)
O=C1CC[C@H](NC(=O)c2ccccc2)C(=O)N1,–,5.14% [at 11.4 µM] (inactive)
CCCc1ncc(C[n+]2ccccc2C)c(N)n1,–,-6.81% [at 25.6 µM] (inactive)
C[C@@H]1O[C@@H](O)[C@@H](O)[C@H](O)[C@H]1O,–,0.774% [at 11.4 µM] (inactive)
COc1cccc(/C=N\NC(=O)C2C(=O)NCC2c2ccccc2)c1O (centres undefined),14.1 µM (active),–
Cc1ccc(S(=O)(=O)N2CCN(S(C)(=O)=O)C2)cc1,–,-15.6% (inactive)
COc1ccc(CNc2cc(-c3ccoc3)ncn2)c(OC)c1,–,3.4% [at 2.29 µM] (inactive)

SMILES,AC50,"activity, negative = inhibition"
CCN=C(Nc1ccc(Cl)cc1)c1cccnc1,–,-9.1% (inactive)
CS(=O)(=O)N1CCC2(CC1)CN(Cc1nccs1)C2,10 µM (active),–
COC(=O)c1ccccc1N/C=C1\CCc2c(c(C)nn2-c2ccccn2)C1=O,14.1 µM (active),–
CC(=NC1CCCCC1)c1ccccc1O,–,-0.794% [at 11.4 µM] (inactive)
O=C(O)CCC(=O)c1ccc(Cl)cc1,–,18.6% [at 11.4 µM] (inactive)
CN(C)C(=O)c1ccc(-c2nc(Nc3ccc(F)cc3)c3ccccc3n2)cc1,–,-11.1% [at 2.29 µM] (inactive)
O=C(CSc1n[nH]c(-c2ccccc2O)n1)N1CCCc2ccccc21,1.12 µM (active),–
CN1c2ccccc2Oc2c(c(=O)n(C)c(=O)n2C)C1c1cccc([N+](=O)[O-])c1 (centres undefined),4.47 µM (active),–
Cc1cnc(CNc2ncnc3ccc(-c4ccccc4C(F)(F)F)cc23)cn1,–,-21.8% [at 2.29 µM] (inactive)
Cc1ccc(/C=C/C2=Cc3c(sc(NC(=O)CSc4n[nH]c(N)n4)c3C#N)C(C)(C)C2)o1,2.82 µM (active),–
COc1ccc(-n2c(=O)c(-c3ccc(F)c(F)c3)nc3cncnc32)cc1,–,3.26% (inactive)
Cc1ccc(S(=O)(=O)Nc2cc(=O)[nH]c3c2CCC3)cc1,–,8.32% [at 11.4 µM] (inactive)
CC(C)[C@@H]1[C@H]2CC[C@H](C2)[C@H]1N,–,-9.4% (inactive)
COCCNc1ncnc2ccc(-c3c(C)noc3C)cc12,–,7.8% [at 2.29 µM] (inactive)
COc1c(C)c2c(c(O)c1C/C=C(\C)CCC(=O)O)C(=O)OC2,inactive,–
COCOc1cc(OC)ccc1C(=O)/C=C\c1ccc2c(c1)OCO2,2.51 µM (active),–
COc1ccc(NC(=O)N2CCCC3(CCN(S(=O)(=O)c4ccccc4)CC3)C2)cc1,20 µM (active),–
O=C(c1cc2sccc2n1Cc1ccccc1)N1CCN(c2nc3ccccc3s2)CC1,2.82 µM (active),–
CC(=O)Nc1ccc(NC(=O)CSc2nnc(-c3ccccc3)n2Cc2ccc3c(c2)OCO3)cc1,11.2 µM (active),–
O=C(O)c1ccc(NCc2nc3cc4ccccc4cc3[nH]2)cc1,–,8.12% [at 11.4 µM] (inactive)

SMILES,AC50,"activity, negative = inhibition"
Cc1ccc(Oc2ncc(CN3CCOCC3)s2)cc1,–,-12.5% (inactive)
O=C(Nc1ccc(-c2csc(-c3ccccc3)n2)cc1)c1ccccc1Cl,–,5.47% (inactive)
NC1(C(=O)O)CC(C(=O)O)C1 (centres undefined),–,-10.1% (inactive)
COc1ccc([C@@H]2CC(=O)c3c(O)cc(O)cc3O2)cc1O,10 µM (active),–
Cc1ccc2nc(Nc3nc(-c4ccccc4)cc(=O)[nH]3)nc(C)c2c1,2.82 µM (active),–
Cn1c([N+](=O)[O-])cnc1CN1CCN(CCO)CC1,–,8.6% [at 11.4 µM] (inactive)
Cc1cc(Cc2cc(Cc3cc(C)cc(C(C)(C)C)c3O)c(C)cc2C)c(O)c(C(C)(C)C)c1,3.16 µM (active),–
CC(C)(C)NC(=O)CSC(=Nc1ccc(F)cc1)NC#N,12.6 µM (active),–
O=C(Nc1ccc2c(c1)OCCO2)c1cccc2nc3ccccc3nc12,12.6 µM (active),–
O=C(O)CCCCCn1c(SCC(=O)N2CCCC2)nc2ccsc2c1=O,–,-13.4% (inactive)
COc1ccc(NC(=O)N2CC3(CCN(C(=O)c4ccco4)CC3)C2)cc1,–,-17.3% (inactive)
Cc1ccc2[nH]c3nc(CCCn4ccnc4-c4ccccc4)nnc3c2c1,–,-17.6% [at 11.4 µM] (inactive)
O=C(NCc1cccnc1)[C@@H]1[C@@H](C(=O)O)[C@H]2CC[C@@H]1O2,–,-5.99% [at 11.4 µM] (inactive)
Clc1ccc(COC(Cn2ccnc2)c2ccc(Cl)cc2Cl)c(Cl)c1 (centres undefined),0.316 µM (active),–
CCC(CC)C(=O)Nc1ccc(C)c(O)c1,3.16 µM (active),–
CN(C)c1ccc(-c2cc(NCc3cccnc3)ncn2)cc1,–,-1.19% [at 2.29 µM] (inactive)
CCCCOC(=O)C1=C(C)Nc2ncnn2C1c1cc(OC)ccc1OC (centres undefined),7.94 µM (active),–
c1ccc(Oc2cc(-c3ccccc3)ncn2)cc1,20 µM (active),–
C/C(CCN1CCCCc2nc(C)c(C)cc21)=N\OC[C@@H](C)[C@H](OCc1ccccc1)C(C)C,–,-7.17% [at 11.4 µM] (inactive)
